# Out of some 290,000 compounds screened, about 890 (0.31%) were called active. Cut-off read from the data, not from the text of the source: active = inhibition mostly above about 52% (no sharp cut-off); inactive = mostly below about 76%. Shown is part of a subset that was picked to be rich in actives.
# Assay: inhibitors of HIV fusion peptide binding, primary screen, biochemical, uHTS, fluorescence dequenching (AID 1986)
# Settings: cell-free peptide binding, 30 min, stronger effect = higher value
# [1] = measured here: repeat confirmation average inhibition, at 18.6 µM
Structure (SMILES),inhibition (at 20 µM),inhibition [1] [%]
O=C(CCN1C(=O)c2ccc([N+](=O)[O-])cc2C1=O)Nc1nccs1,-0.3% (inactive),
COc1cc(/C=N/NC(N)=O)ccc1OCC(=O)Nc1ccc(C)c(C)c1,11.1% (inactive),
CCCC(C(=O)Nc1ccc2c(C)cc(=O)oc2c1)c1ccccc1 (stereo not given),0.5% (inactive),
COc1ccc(NC(=S)NC(NC(=O)CCl)C(Cl)(Cl)Cl)c([N+](=O)[O-])c1 (stereo not given),7.2% (inactive),
CC(=O)Nc1ccc(C(=O)OCC(=O)c2ccc(C)c([N+](=O)[O-])c2)cc1,0.2% (inactive),
COc1ccc(-n2c(C)cc(/C=C3\SC(=S)N(Cc4ccco4)C3=O)c2C)cc1,38.3% (inactive),
N#C/C(=C\c1ccc(N2CCCCC2)o1)C(N)=O,91.9% (active),
COC(=O)c1ccc2c(c1)C(C)(C)C(/C=C/c1ccc(O)cc1)=[N+]2C,111% (active),
COc1cc(/C=c2\sc3nc(=O)c(-c4ccccc4)nn3c2=O)ccc1OCCC(C)C,62.3% (inactive),39.1
CC(C)C[C@@H](COc1ccccc1)N1CCN(C)CCC1=O,1.1% (inactive),
Cc1ccccc1-n1ncc2c1CC(C)(C)CC2NC(=O)CCCN1CCCC1=O (stereo not given),0.2% (inactive),
Cc1c(OC(C)C(=O)NCCCN2CCCC2=O)ccc2c3c(c(=O)oc12)CCCC3 (stereo not given),-2.1% (inactive),
Cc1cc(O)c(C=Nc2ccc(N3CCOCC3)cc2)c(C)c1Cl,80.4% (active),73.9
Oc1oc(-c2ccccc2Br)nc1C=Nc1ccc(Br)cn1,-0.2% (inactive),
COc1cc(/C=C2\SC(=O)NC2=O)ccc1Oc1ccc([N+](=O)[O-])cn1,13.1% (inactive),
Cc1c(C(=O)O)sc2nc(/C=C/c3cccc(O)c3)[nH]c(=O)c12,5.5% (inactive),
Cc1[nH]c(=O)[nH]c(=O)c1S(=O)(=O)N1CCCC(C(=O)NCCC2=CCCCC2)C1 (stereo not given),0.7% (inactive),
CC1=C(C#N)c2nc(N)c(C#N)c(C)c2/C1=C\c1ccc(-c2ccccc2C(=O)O)o1,56.8% (active),
Cc1ccc(C2C3CN(C(C)C)CC=C3C(C#N)=C(N)C2(C#N)C#N)cc1 (stereo not given),87.6% (active),
Cc1cc(-c2csc(N)n2)c(C)n1Cc1ccco1,46.3% (inactive),
N#Cc1c(NC(=S)NC(=O)c2ccccc2)sc2c1CCC2,14.9% (inactive),
Cc1c(Cl)cccc1NC(=O)N1CCCC1,0.6% (inactive),
Cc1ccc(C)c2[nH]c(=O)c(CN(Cc3cccs3)C(=S)NCc3ccco3)cc12,16.7% (inactive),

Structure (SMILES),inhibition (at 20 µM),inhibition [1] [%]
Cn1nc(CC(=O)Nc2cccnc2N2CCOCC2)c2ccccc2c1=O,0.1% (inactive),
CCN(CC)C(=O)c1ccc(/C=C/c2c[nH]c3ccccc23)[n+](C)c1,91.3% (active),81.7
Cc1ccc(OCC(=O)N/N=C\c2ccc(C)o2)c(C)c1,0.1% (inactive),
CCNC(=S)NS(=O)(=O)c1ccc(C)cc1,-1.7% (inactive),
CCN1CCN(S(=O)(=O)CC2(C)C3CCC2(C)C(=O)C3Br)CC1 (stereo not given),-1.8% (inactive),
Cc1cc(C)c2c(c1)NC(C(=O)O)C1CC=CC21 (stereo not given),60.2% (active),
CCN1C(=O)/C(=C\N2CCCc3ccccc32)SC1=S,3.7% (inactive),
CCCCn1c(N)c(NCc2ccccc2OC)c(=O)[nH]c1=O,2.3% (inactive),
S=C(NCc1ccccn1)Nc1ccccc1Cl,1.2% (inactive),
Cc1ccc(S(=O)(=O)/N=C2/NC(=O)/C(=C\c3ccco3)S2)cc1,-3.4% (inactive),
Cc1ccc2c(c1)S/C(=C/c1ccc[n+](C)c1)N2CCO,-0.9% (inactive),
COCCCn1c(=O)/c(=C\c2ccccc2OC(F)F)s/c1=C(/C#N)C(=O)NC(C)C,75.2% (inactive),5.3
CN1C(=O)S/C(=C/c2cccn2-c2cccc(C(=O)O)c2)C1=O,1.9% (inactive),
COc1ccc(S(=O)(=O)Nc2cccc(S(=O)(=O)N3CCCCCC3)c2)cc1,2.5% (inactive),
Cc1[nH]c2ccccc2c1C(=O)C(=O)NCCc1c[nH]c2ccccc12,0.7% (inactive),
CCCN1C(=O)/C(=C/c2c(N3CCNC(=O)C3CC(=O)OCC)nc3c(C)cccn3c2=O)SC1=S (stereo not given),146% (inactive),
O=C(NN=C1CCN(Cc2ccccc2)CC1)c1cc(Br)ccc1O,7.6% (inactive),
CC(C)(C)n1nnnc1CN1CCN2CCCC2C1 (stereo not given),1.1% (inactive),
Cc1cccc(Oc2cc([N+](=O)[O-])cc3c2C(=O)Nc2ccccc2O3)c1,46.8% (inactive),
CCOC(=O)C1CCN(C(=O)Nc2ccc3nc(-c4ccco4)c(-c4ccco4)nc3c2)CC1,68.6% (active),
COc1ccc(/C=N/N=C2/NC(=O)C(CC(=O)O)S2)cc1OCc1ccc(Cl)cc1 (stereo not given),44% (inactive),
COc1ccc(C2CC(=O)c3cnc(NC(=O)c4cccc(OC)c4)nc3C2)cc1 (stereo not given),5.8% (inactive),
COCCCn1c(=O)/c(=C\c2cccc(OC)c2OC)s/c1=C(/C#N)C(=O)Nc1ccc(C(=O)O)cc1,54.1% (inactive),33.7

Structure (SMILES),inhibition (at 20 µM),inhibition [1] [%]
Cn1c(=O)oc2cc(S(=O)(=O)N3CCCC(C(=O)N4CCc5ccccc5C4)C3)ccc21 (stereo not given),2.2% (inactive),
O=c1c2ccccc2c(/C=N/NS(=O)(=O)c2ccccc2)c(O)n1-c1ccccn1,109% (active),78.3
COc1c(O)cc2oc(-c3ccc(O)c(O)c3)cc(=O)c2c1O,20.2% (inactive),
COc1cc(/C=C2/SC(=O)NC2=O)ccc1Oc1ccc([N+](=O)[O-])cc1[N+](=O)[O-],74.1% (inactive),9.9
Cc1cc[n+](-c2[nH]c(=O)sc2/C=N/N=C(\[O-])c2ccccc2)cc1C,116% (active),93.6
CN(C)c1ccc(/C=N/N(CCO)C2=NS(=O)(=O)c3ccccc32)cc1,159% (inactive),
CC(C)/C=C1\CC/C(=C\c2ccc(N(C)C)cc2)C1=O,37.1% (inactive),
COc1ccc(CC(=O)N(C)CC(=O)Nc2ccccc2SC)cc1,3.4% (inactive),
O=C1NC(=Nc2ccc3ccccc3c2)S/C1=C/c1ccco1,54.8% (active),
O=c1[nH]c(C2CCN(S(=O)(=O)c3ccc(S(=O)(=O)NC4CC4)cc3)CC2)nc2c1nnn2Cc1ccccc1,-0.4% (inactive),
Nc1nnc(CC(=O)N/N=C/c2cc([N+](=O)[O-])cc(Br)c2O)s1,61.2% (active),
CCC1=NN2C(=N)/C(=C\c3cccn3-c3ccc(Br)cc3)C(=O)N=C2S1,12.9% (inactive),
Cc1ccc(S(=O)(=O)NC(=O)c2ccc(-c3ccc(-c4ccccc4)cc3)o2)c(C)c1,52.6% (active),
COc1ccc(/C=C(\C#N)c2nc3ccc(C)cc3[nH]2)cc1Oc1ccc(C(F)(F)F)cc1[N+](=O)[O-],10% (inactive),
O=C1/C(=C/c2ccco2)SC(=S)N1C1CCS(=O)(=O)C1 (stereo not given),39.9% (inactive),
Cc1cc(-c2csc(NC(=O)c3ccc(=O)[nH]c3)n2)c(C)n1Cc1ccco1,61% (active),
CCOC(=O)Cn1c2ccc(OC)cc2c2nc3ccccc3nc21,3% (inactive),
Oc1[nH]c2ccccc2c1N=Nc1ccccc1,146% (inactive),
O=C(N/N=C/c1cccc([N+](=O)[O-])c1)c1ccc2nc[nH]c2c1,-2.3% (inactive),
COC(=O)c1nnn(-c2ccccc2)c1N,-4.4% (inactive),
CC(C)=C1C(=O)NN(c2cccc(Cl)c2)C1=O,60% (inactive),0.7
CC(C)NC(=O)c1ccc(CN2CCC(Cc3ccccc3)CC2)cc1,-0.1% (inactive),
CN(C)C(=O)CSc1nnc(Cc2ccccc2)n1CC1CCCO1 (stereo not given),-1.3% (inactive),

Structure (SMILES),inhibition (at 20 µM),inhibition [1] [%]
O=C(c1cscn1)N1CCCC(N2CCN(c3ccc(F)cc3)CC2)C1 (stereo not given),-1.2% (inactive),
O=C(c1ccccc1)N1N=C(c2ccccc2)CC1c1ccccc1 (stereo not given),1.1% (inactive),
CCOC(=O)c1c(/N=C/C2=C(O)CCCC2=O)sc2c1CCCC2,-0.2% (inactive),
O=C1N/C(=N\S(=O)(=O)Cc2ccccc2)S/C1=C/c1cccc([N+](=O)[O-])c1,30.7% (inactive),
CCOC(=O)C1=C(O)/C(=C/c2ccc(-c3ccccc3C(=O)O)o2)SC1=Nc1ccc(OC)cc1,51.8% (active),
Cc1ccc(/C=[N+](/C)[O-])cc1,-1.3% (inactive),
CCCN(C(=O)COc1ccc(Cl)cc1Cl)c1c(N)n(Cc2ccccc2)c(=O)[nH]c1=O,5.9% (inactive),
COc1ccc(CNC(=O)/C=C/c2ccc(S(=O)(=O)NCc3ccco3)cc2)cc1OC,0.9% (inactive),
O=C(O)CSc1cc(C(=O)c2ccccc2O)cn2c(=O)c3c(-c4ccccc4)csc3nc12,59.6% (active),
CCOC(=O)/C(=N\Nc1cccc(C(F)(F)F)c1)N1CCOCC1,-4.2% (inactive),
Cc1ccc(/C=C(\C#N)C(=O)NCC2CCCO2)o1 (stereo not given),0.2% (inactive),
S=c1[nH]nc(-c2ccco2)n1/N=C/C=C/c1ccccc1,3.2% (inactive),
CCOC(=O)c1ccc(NC(=O)c2ccc(CN3CCOCC3)cc2)cc1,-0.8% (inactive),
Cc1ccccc1NC(=O)CN1C(=O)S/C(=C\c2cccn2-c2cccc(C(=O)O)c2)C1=O,-1.1% (inactive),
O=C1O/C(=C/C(=O)N2CCOCC2)c2ccccc21,1.9% (inactive),
COCCN(CCOC)Cc1c(O)ccc2c1O/C(=C\c1ccco1)C2=O,50.4% (active),78.9
COc1ccc(-c2cc(-c3ccco3)[nH]c(=O)c2C#N)cc1,48.8% (inactive),
COc1cc2c(cc1NC(=S)NC(=O)/C=C/c1ccco1)oc1ccccc12,67.5% (active),
O=C1CC(c2ccccc2)=NN1c1nc(-c2ccccc2)cs1,58% (active),
COC(=O)c1ccc(C(=O)OC)c(=O)[nH]1,-0.4% (inactive),
O=C(CSc1nnc(C2CCCCC2)o1)Nc1ccccc1Cl,2.8% (inactive),
